GLP-1R agonist = activates the human GLP-1 receptor. P43220. HEK293 GLP-1R CRE-luciferase, luminescence, 4-6 h; cells express a hypersensitive GLP-1R form. Potency, µM (series often up to 45.6 µM), actives largely listed as activators. 380,000 tested, 0.007% active
Target sequence (P43220 whole entry, looked up): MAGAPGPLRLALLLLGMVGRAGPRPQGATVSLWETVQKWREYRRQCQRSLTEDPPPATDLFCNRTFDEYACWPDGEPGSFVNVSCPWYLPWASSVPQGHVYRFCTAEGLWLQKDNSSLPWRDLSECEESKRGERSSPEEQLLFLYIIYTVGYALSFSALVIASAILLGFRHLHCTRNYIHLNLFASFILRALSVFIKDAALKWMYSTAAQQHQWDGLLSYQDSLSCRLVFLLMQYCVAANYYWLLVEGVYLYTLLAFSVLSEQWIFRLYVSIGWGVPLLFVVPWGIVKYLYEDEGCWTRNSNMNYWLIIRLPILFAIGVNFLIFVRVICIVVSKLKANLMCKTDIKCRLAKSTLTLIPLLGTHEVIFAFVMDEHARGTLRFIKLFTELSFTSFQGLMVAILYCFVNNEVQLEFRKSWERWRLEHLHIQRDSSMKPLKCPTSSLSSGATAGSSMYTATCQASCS
HEK293 tox = cytotoxic in the GLP-1 receptor inverse agonist counter-screen | Potency, µM (titrated, usually from 38.3 µM), actives largely listed as inhibitors | HEK293 cAMP-luciferase reporter cells, luminescence, 24 h | 410,000 tested, 0.13% active;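 note: loss of luciferase light is scored as toxicity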
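1536-well qHTS counterscreen of the MLSMR; 200 cells/uL, 12 h pre-incubation, 23 nL cpd, 24 h at 37 deg C 5% CO2, luciferase detection reagent, 12 min RT, luminescence. Inhibition = undesired.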
PTHR1 ag = agonists of human PTHR1 parathyroid hormone receptor; Q03431; HEK293 GP2 PTHR1 cells, GloSensor cAMP luminescence, 1 h; Potency, µM (doses to about 115 µM), hits mostly activators; 410,000 tested, 0.075% active; AID 743266; note: nearly all actives have a fitted effect of over 55% in size
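HEK-293-derived GP2 cells expressing PTHR1 and a GloSensor cAMP reporter, 3,000/well, plated overnight, given luciferin plus IBMX (each 0.5 mM as added) for 1 h at 37 °C, then compound for 1 h at 37 °C. Luminescence was read after 15 min at room temperature.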
GLP1R inv ag = inverse agonists of human GLP-1 receptor | Potency, µM (highest dose often 38.3 µM), actives largely listed as inhibitors | HEK293 GLP-1R CRE-luciferase, luminescence, 24 h; GLP-1R form is constitutively active | 410,000 tested, 1.6% active | AID 624417 | P43220; note: nearly all actives have a fitted effect of over 55% in size
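Inverse agonism was detected as reduced cAMP-driven luciferase luminescence after 24 h compound treatment. The cells were HEK293 clones expressing constitutively active human GLP-1R with the reporter. Reporter-only and GPR119 cell lines served as counterscreen controls.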
Large screens that a line does not name were inactive. This is a sample that favours compounds with a hit; in the whole collection about 1.7% have one here. Calls come from the whole dose curve; as a rule, active = well fitted curve in the direction sought with a large enough effect; inconclusive = small, poorly fitted or top-dose-only effect, or another doubt; inactive = no such curve, though single readings can be large; an effect the other way counts as inactive or inconclusive.

CCNc1c(NC(=O)c2cc(OCC)c(OCC)c(OCC)c2)c(=O)oc2ccccc12	none (no result: GLP-1R agonist)
Cc1ccc(SCCCCN2CCNCC2)cc1	GLP1R inv ag 2.8µM
CCOCCn1c(COc2ccc(C)cc2)nc2ccccc21	GLP1R inv ag 7.1µM
CCOC(=O)c1ccc(N2CCN(c3ccccc3F)CC2)c(NC(=O)Nc2ccccc2)c1	GLP1R inv ag 2.51µM
Cc1ccc(CNC(=O)c2oc3c(c2C)-c2nn(Cc4ccc(Cl)cc4)cc2CC3)cc1	none (no result: GLP-1R agonist)
O=[N+]([O-])c1ccc(COc2cccc(CN3CCOCC3)c2)cc1	none
CN(C)CCCN(Cc1ccccc1)C(=S)Nc1cccc(C(F)(F)F)c1	HEK293 tox inconclusive, GLP1R inv ag inconclusive
Cc1ccc(C)c(N2CCN(c3nc4c(S(=O)(=O)c5ccccc5)nnn4c4ccc(Cl)cc34)CC2)c1	none (no result: GLP-1R agonist)
Cc1cc(=O)n2nc(N3CCCC(C(=O)NCCc4ccccc4)C3)sc2n1 (configuration not stated)	none
CCOc1cc(CNC(=O)c2ccc3c(c2)N(C)C(=O)C2CCCCN32)ccc1OC (configuration not stated)	none (no result: GLP-1R agonist)
CCOc1ccc(Nc2nc(N)c3ccccc3n2)cc1	GLP1R inv ag 2.24µM
N/C(CCS(=O)(=O)c1ccc(Cl)cc1)=N\OC(=O)c1ccccc1C(F)(F)F	HEK293 tox 10µM, GLP1R inv ag inconclusive
CCOc1ccc(NC(=O)CCCN2C(=S)NC(C)(C)CC2C)cc1 (configuration not stated)	none
CCS(=O)(=O)N1CCN(C(=O)COc2ccc(-c3ccccc3)cc2)CC1	none
Cc1cccc(N2CCN(C(=O)c3ccc(CS(=O)Cc4ccc(Cl)cc4)o3)CC2)c1C (configuration not stated)	GLP1R inv ag 10µM
O=C(O)c1ccccc1C(=O)Nc1ccc(-n2ccc(C(F)(F)F)n2)cc1	none
CCOC(=O)Nc1ccc2c(c1)N(C(=O)OC)c1ccccc1CC2	none
COc1nc(Cl)cn(-c2ccc(C)cc2)c1=O	none
CCOc1ccc(NC(=O)c2c(NC(=O)CNCCN3CCOCC3)sc3c2CCC3)cc1	HEK293 tox inconclusive, GLP1R inv ag 2.5µM
Cc1ccc(C(=O)Nc2cc(C(C)C)c(O)c(C(C)C)c2)cc1	GLP1R inv ag 4.47µM
CN1CCN(Cc2c(O)ccc3occ(C(=O)c4ccccc4)c23)CC1	HEK293 tox 3.2µM
Cn1c(=O)[nH]c(=O)c2c1nc(N1CCCCC1)n2CCSc1nc2ccccc2o1	none
Cc1ccc(C(=O)COC(=O)C(Cc2c[nH]c3ccccc23)NC(=O)c2ccc(C(C)(C)C)cc2)cc1 (configuration not stated)	GLP1R inv ag inconclusive (no result: GLP-1R agonist)
CC(C1CC2CCC1C2)n1c(-c2cccs2)n[nH]c1=S (configuration not stated)	GLP1R inv ag 5µM
CC(C)c1ccc(CN(Cc2ccco2)c2cnc(S(C)(=O)=O)nc2C(=O)Nc2ccccc2)cc1	GLP1R inv ag 5µM (no result: GLP-1R agonist)
COc1cccc(CNC(=S)Nc2ccc(Cl)cc2C)c1	HEK293 tox inconclusive, GLP1R inv ag inconclusive
C=C1CCN([C@@H](CC(C)C)C(=O)NCc2ccc(Cl)c(Cl)c2)S(=O)(=O)c2ccccc21	GLP1R inv ag 11µM
Brc1ccc2ncnc(NCc3ccccc3)c2c1	GLP1R inv ag 1.4µM
COc1ccc(C2CC(c3ccc(F)cc3)=NN2c2ccccc2)cc1OC (configuration not stated)	GLP1R inv ag 10µM
CC(=O)N(C(C)=O)c1c(C#N)c(C)n(-c2ccccc2)c1C(=O)c1ccccc1	GLP1R inv ag 5.6µM
Cc1ccc(-c2cc(-c3ccc4c(c3)NC(=O)CO4)nc3c2COc2ccc(C)cc2-3)cc1	none
COc1ccc(S(=O)(=O)Cc2ccc(C(=O)N3CCN(c4cccc(C)c4C)CC3)o2)cc1	GLP1R inv ag inconclusive
Nc1nc(Nc2ccccc2)nc(NCc2ccco2)c1[N+](=O)[O-]	HEK293 tox inconclusive, GLP1R inv ag inconclusive
CCc1cccc(NC2c3ccccc3C(=O)N2c2ccc(C)cn2)c1 (configuration not stated)	GLP1R inv ag 12.6µM
C=CCNC(=S)N/N=C/c1ccc(C)c([N+](=O)[O-])c1	HEK293 tox 7.9µM, GLP1R inv ag inconclusive
Cc1ccc(Sc2ncccc2COC(=O)Nc2ccccc2)cc1	GLP1R inv ag 7.9µM
C=CCN=c1scc(-c2ccccc2)n1/N=C/c1ccccn1	HEK293 tox inconclusive, GLP1R inv ag 11µM

Screening results as filed in PubChem BioAssay.
